Each structure is given as a SMILES string. Results filed as inconclusive are left out. Active and inactive are the calls of the source. Unless noted, cut-off not given; nearly all actives show AC50 up to about 26 µM.

Test [1] concerns the target ATP-dependent translocase ABCB1 (Homo sapiens) (UniProt P08183). In words: P-glycoprotein substrate transport blockade – cell-based (AID 377; in the data active means fluorescence slope change above about 50%). The following applies: MDR1-expressing cells, fluorescent substrate accumulation slope; stronger effect = higher value; concentration not given here.
Test [2] concerns Hepatitis C virus NS3 helicase. In words: blockers of NS3h binding to ssDNA – biochemical, fluorescence polarization, LOPAC1280 library, primary screen (AID 687035; in the data active means inhibition above about 37%). The following applies: Purified HCV NS3 helicase, Cy5-dT15 ssDNA binding fluorescence polarization; stronger effect = higher value; concentration not given here.
Test [3] in a line: compounds altering Cy5-DNA-NS3h complex signal – biochemical, LOPAC1280, artefact control for HCV NS3 helicase inhibitor project (AID 687037; call rule not given here). The conditions noted are these: Cy5-DNA-NS3h complex fluorescence interference counterscreen.
Test [4] is described as follows: growth inhibition, single agent or in combination, cell-based, chromothripsis tumors, cisplatin or BGB combos (AID 1671449; in the data active means inhibition above about 80%;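 further: cells exposed for 96 hours; 0% = vehicle DMSO and 100% = killing by high DMSO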). The conditions noted are these: LFS_MB_P medulloblastoma cells.
Test [5] in a line: growth inhibition, single agent and combos, cell-based, chromothripsis tumors, cisplatin or BGB combos (AID 1671450; in the data active means inhibition above about 80%;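 further: cells exposed to compound for four days; 0% = vehicle DMSO and 100% = cell killing by high DMSO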). The conditions noted are these: HDN33 neuroblastoma cells, stronger effect = higher value.
Test [6] can be described thus: growth inhibition, single agents and combos, ICB984, cell-based, cisplatin or BGB combos, synergistic combos for chromothripsis tumors (AID 1671451; call rule not given here;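 further: cells exposed for 96 hours before readout; 0% = vehicle DMSO and 100% = killing by high DMSO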). The conditions noted are these: ICB984 medulloblastoma cells, drug combinations, stronger effect = higher value.
Test [7] is described as follows: growth inhibition, single agents and combos, HTB85, cell-based, BGB or cisplatin IC20 combos, synergistic combos for chromothripsis tumors (AID 1671453; in the data active means inhibition above about 80%;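 further: cells exposed for 96 hours before readout; 0% = vehicle DMSO and 100% = high DMSO killing control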). The following applies: HTB85 osteosarcoma cells, drug combinations, stronger effect = higher value.
A short description of test [8]: growth inhibition, MDA-MB-436, cell-based, BGB or cisplatin combos, synergistic combos for chromothripsis tumors (AID 1671458; call rule not given here;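 further: cells exposed for 96 hours; 0% = vehicle DMSO and 100% = killing by high DMSO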). The conditions noted are these: MDA-MB-436 breast carcinoma growth inhibition, drug combinations, stronger effect = higher value.
A short description of test [9]: BT084 cell growth, single and combined drugs, ICGC_MB145, cisplatin and BGB IC40 combos (AID 1671461; in the data active means inhibition above about 80%;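 further: cells exposed to drugs for 96 hours; 0% = vehicle DMSO and 100% = high DMSO full killing control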). The conditions noted are these: BT084 medulloblastoma cells, drug combinations, stronger effect = higher value.
Test [10] is described as follows: RCMB18 cell growth, single agent and combined, cisplatin and BGB IC40 combos (AID 1671462; in the data active means inhibition above about 80%;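 further: cells exposed to compound for four days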). The following applies: RCMB18 medulloblastoma cells, stronger effect = higher value.
The nature of test [11]: CRL1545 cell growth, single agent and combined, cisplatin and BGB IC20 combos (AID 1671464; in the data active means inhibition above about 80%;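 further: cells exposed to compound for 96 hours before readout; 0% = vehicle DMSO and 100% = high DMSO killing control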). The conditions noted are these: CRL1545 osteosarcoma cells, stronger effect = higher value.
Test [12] in a line: viability loss in pontine glioma line – cell-based, SU-DIPG-XVII, MIPE5.0, CellTiter-Glo, qHTS, dose response (AID 1347060). The conditions noted are these: CellTiter-Glo ATP luminescence. (ATP-based viability assays read luminescence as a measure of living cells.)
The nature of test [13]: viability loss in pontine glioma line – cell-based, JHH-DIPG-1, MIPE4.0, CellTiter-Glo, qHTS, dose response (AID 1347062; cut-off not given, nearly all actives have AC50 up to about 27 µM). The following applies: JHH-DIPG-1 viability, CellTiter-Glo ATP luminescence.
The nature of test [14]: viability loss in pontine glioma line – cell-based, SU-DIPG-XIII, MIPE5.0, CellTiter-Glo, qHTS, dose response (AID 1347064; cut-off not given, nearly all actives have AC50 up to about 23 µM). The conditions noted are these: CellTiter-Glo ATP luminescence.
The nature of test [15]: viability loss in pontine glioma line – cell-based, SU-DIPG-XXV, MIPE5.0, CellTiter-Glo, qHTS, dose response (AID 1347065).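 Further: cells exposed to compound for 48 hours before ATP readout.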 The conditions noted are these: CellTiter-Glo ATP luminescence.
Test [16] is described as follows: growth inhibition of DIPG cells – cell-based, MIPE5.0 library, qHTS (AID 1347068; cut-off not given, nearly all actives have IC50 up to about 30 µM). The following applies: SU-DIPG-XXV viability.
A short description of test [17]: viability loss in pontine glioma line – cell-based, SU-DIPG-XIII, MIPE4.0, CellTiter-Glo, qHTS, dose response (AID 1347061; cut-off not given, nearly all actives have AC50 up to about 37 µM;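 further: cells exposed to compound for 48 hours before readout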). The following applies: CellTiter-Glo ATP luminescence.
A short description of test [18]: viability loss in pontine glioma line – cell-based, SU-DIPG-IV, MIPE4.0, CellTiter-Glo, qHTS, dose response (AID 1347063; cut-off not given, nearly all actives have AC50 up to about 30 µM;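 further: compound exposure lasted 48 hours before the viability readout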). The conditions noted are these: CellTiter-Glo ATP luminescence.
The nature of test [19]: growth inhibition of DIPG cells – cell-based, MIPE4.0 library, CellTiter-Glo luminescence, qHTS (AID 1347066; cut-off not given, nearly all actives have AC50 up to about 30 µM;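 further: cells exposed to compound for 48 hours before readout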). The following applies: SU-DIPG-VI viability, CellTiter-Glo ATP luminescence.
The nature of test [20]: JHH-DIPG-1 glioma cell viability, MIPE5.0 library, CellTiter-Glo luminescence, qHTS (AID 1347067).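 Further: cells exposed to compound for 48 hours before readout.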 The conditions noted are these: JHH-DIPG-1 glioma viability, CellTiter-Glo ATP luminescence.
Setting [21] is: measured here: with BGB IC20 combination, at 0.5 µM.
[22] abbreviates: measured here: with cisplatin IC20 combination, at 0.5 µM.

Sequence of ATP-dependent translocase ABCB1 (Homo sapiens) (P08183 whole entry, looked up): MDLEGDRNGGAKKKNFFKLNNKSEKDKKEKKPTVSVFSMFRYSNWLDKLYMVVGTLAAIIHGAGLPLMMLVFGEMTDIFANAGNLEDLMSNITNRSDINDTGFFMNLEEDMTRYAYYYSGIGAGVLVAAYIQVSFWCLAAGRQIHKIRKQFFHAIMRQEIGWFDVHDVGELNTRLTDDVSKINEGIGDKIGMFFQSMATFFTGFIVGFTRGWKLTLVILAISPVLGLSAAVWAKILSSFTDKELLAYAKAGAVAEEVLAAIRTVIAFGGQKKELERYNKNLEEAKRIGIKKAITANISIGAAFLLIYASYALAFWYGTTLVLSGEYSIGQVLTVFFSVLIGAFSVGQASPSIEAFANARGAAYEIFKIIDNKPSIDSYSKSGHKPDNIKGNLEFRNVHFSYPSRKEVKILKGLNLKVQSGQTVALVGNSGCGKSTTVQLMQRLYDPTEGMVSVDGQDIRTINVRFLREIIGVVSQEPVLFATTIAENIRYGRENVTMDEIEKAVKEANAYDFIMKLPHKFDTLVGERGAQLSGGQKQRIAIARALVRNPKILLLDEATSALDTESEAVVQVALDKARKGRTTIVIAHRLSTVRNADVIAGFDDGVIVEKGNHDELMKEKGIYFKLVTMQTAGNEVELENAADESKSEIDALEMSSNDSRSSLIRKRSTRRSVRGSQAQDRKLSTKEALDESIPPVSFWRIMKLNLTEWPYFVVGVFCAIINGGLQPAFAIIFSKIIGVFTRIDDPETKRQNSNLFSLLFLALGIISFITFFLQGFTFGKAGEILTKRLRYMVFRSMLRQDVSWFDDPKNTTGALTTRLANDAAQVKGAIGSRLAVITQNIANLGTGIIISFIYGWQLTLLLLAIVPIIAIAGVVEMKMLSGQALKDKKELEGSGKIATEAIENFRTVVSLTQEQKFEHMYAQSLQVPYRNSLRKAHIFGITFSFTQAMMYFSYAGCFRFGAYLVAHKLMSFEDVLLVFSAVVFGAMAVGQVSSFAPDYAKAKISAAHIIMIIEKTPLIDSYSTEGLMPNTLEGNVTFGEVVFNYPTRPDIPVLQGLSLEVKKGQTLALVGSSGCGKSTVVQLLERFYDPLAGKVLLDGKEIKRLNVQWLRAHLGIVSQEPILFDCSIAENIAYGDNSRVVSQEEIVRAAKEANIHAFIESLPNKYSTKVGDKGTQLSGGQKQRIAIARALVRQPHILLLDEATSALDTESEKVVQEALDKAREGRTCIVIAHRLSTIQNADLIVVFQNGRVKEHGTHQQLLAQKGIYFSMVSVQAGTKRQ

In general, inhibition refers to the relative decrease from the control value, in per cent. Consider `CCn1nc(C(=O)O)c(=O)c2cc3c(cc21)OCO3`, for which the fluorescence slope change in test [1] is 14.5% (inactive). For the same molecule, the inhibition was -4% (inactive) in [2]; -4.36% (inactive) in test [4] (at 0.5 µM, stronger effect = higher value); -22% in test [4] (measured here: combination with BGB IC20, at 0.005 µM); -16.5% in [4] (measured here: combination with BGB IC40, at 0.005 µM); -12.9% in [4] (measured here: combination with BGB IC40, at 0.05 µM); -13.6% in [4] (measured here: combination with cisplatin, at 0.5 µM, stronger effect = higher value). For the same molecule, the inhibition is -41.5% in test [4] (measured here: combination with cisplatin, at 5 µM, stronger effect = higher value); -23.8% in test [5] (BGB combo, at 5 µM); -7.41% (inactive) in [5] (at 0.5 µM); -10.5% in test [5] (cisplatin combo, at 5 µM); -15.2% in test [5] (setting [21]); -1.32% in test [5] (setting [22]). Also, the inhibition in [5] (single agent, at 5 µM) was -41.5%; in test [6] (BGB IC20 combo, at 0.005 µM), -15.8%; in test [6] (BGB IC40 combo, at 0.005 µM), -16.7%; in test [6] (BGB IC40 combo, at 0.05 µM), -9.96%; in [6] (at 0.5 µM), -5.52% (inactive); in test [6] (cisplatin combo, at 0.05 µM) it was -9.96%. Also, the inhibition in [6] (cisplatin combo, at 0.5 µM) was -1.52%; in test [6] (cisplatin combo, at 5 µM) it was -43.4%; in [6] (measured here: 5 uM single agent, at 5 µM) it was -20.7%; in test [7] (at 0.5 µM) it was -28.8% (inactive); in [7] (measured here: with BGB IC20, at 0.5 µM), -63%; in test [7] (measured here: with BGB IC20, at 5 µM), 5.32%. Further, the inhibition is -29.8% in [7] (measured here: with cisplatin IC20, at 0.5 µM); -12.6% in [7] (measured here: with cisplatin IC20, at 5 µM); -6.73% in test [7] (single agent, at 5 µM); -10.8% (inactive) in test [8] (at 0.5 µM); -3.35% in [8] (measured here: BGB combination, at 0.5 µM); -16.6% in test [8] (measured here: BGB combination, at 5 µM). The inhibition is -23.3% in [8] (measured here: cisplatin combination, at 0.5 µM); -13.2% in test [8] (measured here: cisplatin combination, at 5 µM); -21.7% (inactive) in test [9] (at 0.5 µM); -15.5% in test [9] (cisplatin combination, at 0.5 µM); -34.6% in test [9] (cisplatin combination, at 5 µM); -12.7% in [9] (measured here: BGB IC40 combination 0.05 uM, at 0.05 µM). Also, the inhibition was -10.2% in test [9] (single agent, at 5 µM); -22.9% (inactive) in test [10] (at 0.5 µM); -5.51% in [10] (cisplatin combo, at 5 µM); -14.3% in test [10] (measured here: BGB IC40 combination, at 0.05 µM); -7.95% in test [10] (measured here: combination with cisplatin, at 0.5 µM); -10.2% in test [10] (single agent, at 5 µM). The inhibition in [11] (at 0.5 µM) is -33.4% (inactive); in test [11] (setting [21]), -23%; in [11] (setting [22]), -38.6%; in test [11] (single agent, at 0.05 µM), 5.27%; in test [11] (single agent, at 5 µM), 10.4%. In addition, the fluorescence ratio (interference) in test [3] is 1 (inactive).

On to `CCC(c1ccc(O)cc1)C(CC)c1ccc(O)cc1` (stereo unspecified), for which the fluorescence slope change in [1] was 18% (inactive). Moreover, the molecule was called inactive in test [12], in [13], in test [14], in test [15] and in test [16].

As for `O=C(/C=C/C=C/c1ccc2c(c1)OCO2)N1CCCCC1`, the fluorescence slope change in [1] was 92.2% (active). The molecule was classed as inactive in test [12], in [17], in [13], in [18], in test [14] and in [15]. In addition, the call in test [19], in test [20] and in test [16] was inactive.

The term AC50 denotes the midpoint of the concentration-response curve, whichever way the signal moves. Turning to `O=C(O)/C=C/c1ccc(O)c(O)c1`, the inhibition in [2] is 0% (inactive). Besides, the fluorescence ratio (interference) in [3] was 1 (inactive). Also, the AC50 in [18] was 20.9 µM (active).

For `O=c1c(O)c(-c2ccc(O)cc2O)oc2cc(O)cc(O)c12`, in test [2], the inhibition was -4% (inactive). Also, in [3], the fluorescence ratio (interference) is 1 (inactive). Also, the molecule was classed as inactive in test [12], in [17], in [13], in test [18], in test [14] and in test [19]. For the same molecule, the outcome in test [20] and in [16] was inactive.

For the molecule `CCCc1nn(C)c2c(=O)[nH]c(-c3cc(S(=O)(=O)N4CCN(C)CC4)ccc3OCC)nc12`, the result in test [12], in [13], in [18], in test [14], in test [20] and in [16] was inactive.

For the molecule `NC[C@H]1O[C@H](O[C@H]2[C@H](O)[C@@H](O[C@H]3O[C@H](CO)[C@@H](O)[C@H](N)[C@H]3O)[C@H](N)C[C@@H]2N)[C@H](N)C[C@@H]1O`, the molecule was called inactive in test [12], in [17], in test [13], in test [18], in test [14] and in test [19]. For the same molecule, the outcome in test [20] and in test [16] was inactive.

As to `O=C(/C=C/c1ccc(O)cc1)c1ccc(O)cc1O`, the inhibition in test [2] is 0% (inactive). For the same molecule, the fluorescence ratio (interference) in [3] was 0.9 (inactive). Besides, in test [12], the molecule was called inactive.

As to `COc1ccc(C(C)=O)c(O)c1`, the AC50 in [17] is 0.0132 µM (active).

On to `CC[C@H]1OC(=O)[C@H](C)[C@@H](O[C@H]2C[C@@](C)(OC)[C@@H](O)[C@H](C)O2)[C@H](C)[C@@H](O[C@@H]2O[C@H](C)C[C@H](N(C)C)[C@H]2O)[C@](C)(O)C[C@@H](C)C(=O)[C@H](C)[C@@H](O)[C@]1(C)O`, for which the fluorescence slope change in test [1] was 76.3% (active). For the same molecule, the molecule was classed as inactive in test [12], in test [15], in test [20] and in test [16].
